Screening data: PubChem, several laboratories
A selection: hits, their analogues and other compounds. The true share with any hit is near 3.2%.
EBV LMP1 NFkB: EBV LMP1-driven NF-kappaB luciferase reporter inhibitors, primary screen, cell-based, luminescence, single point; LMP1-induced NF-kappaB luciferase reporter cells; AID 504558, 2011; 350,000 tested, 0.69% active; inhibition, % at 12.5 µM; in the data active means inhibition above about 41%;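 further: 0% = neutral control wells and 100% = reference inhibitor control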
LGR2 antag: inhibitors of bursicon-induced LGR2 CRE-luciferase signal, primary screen, cell-based, HEK293, CRE-luciferase reporter, bursicon stimulation; 380,000 tested, 0.35% active; bursicon-stimulated, 4 h; AID 720647, 2013; Drosophila bursicon receptor LGR2 (rickets); inhibition, % at 9.99 µM;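 active means drop in luminescence signal, shown as inhibition above about 50% in the replicate tests, limit read from the data, passing the limit was not always enough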;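 further: agonist challenge used bursicon conditioned medium at about half maximal strength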
TROY signal inh: inhibitors of TROY-driven NF-kB signaling, primary screen, Q293 LMP1-TROYcd cells, NF-kB luciferase, uHTS; 360,000 tested, 0.98% active; Q293 LMP1-TROYcd NF-kB luciferase reporter, 4 h; AID 1347056, 2019; inhibition, % at 10 µM;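 active means compounds whose plate-normalised and pattern-corrected inhibition of the luciferase reporter signal at the single screening dose is 50% or more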
TWEAK-Fn14 inh: inhibitors of TWEAK-Fn14 signaling, primary screen, luciferase reporter cells, uHTS; TWEAK-stimulated Fn14 reporter cells, luciferase luminescence, 8 h; inhibition, % at 10 µM; 360,000 tested, 2% active; AID 1159606, 2016; in the data active means inhibition above about 50%
EWS-Fli block: EWS/Fli-driven NR0B1 reporter inhibitors, primary screen, A673 cells, NR0B1 luciferase, luminescence, MLPCN library; viability-normalised; inhibition, % at 12.6 µM; 350,000 tested, 0.67% active;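 active means mean inhibition of at least 50% after viability correction, with every replicate also passing that limit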;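 further: firefly luciferase signal divided by Alamar Blue viability fluorescence both relative to DMSO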
PAX8 reporter: inhibitors of PAX8-driven TPO luciferase reporter, primary screen, RMG-I cells, single concentration; SteadyGlo, 24 h; inhibition, % at 12.6 µM; 360,000 tested, 1.2% active; AID 652154, 2013;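 active means mean replicate inhibition at least 60% with every replicate also reaching 60%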;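 further: luciferase light reporting Pax8 driven TPO promoter activity; plate controls were median of neutral control wells for no effect and mitoxantrone controls for full effect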
* hit, by the source's call; . = no result shown.

SMILES	EBV LMP1 NFkB	LGR2 antag	TROY signal inh	TWEAK-Fn14 inh	EWS-Fli block	PAX8 reporter
CC(C)NC(=O)N(C)C[C@@H]1OCCCC[C@H](C)Oc2ccc(NC(=O)Nc3ccc(C(F)(F)F)cc3)cc2C(=O)N([C@@H](C)CO)C[C@H]1C	.	20	.	.	5	63*
COc1ccccc1CNC(=O)C[C@@H]1C[C@@H]2c3cc(NC(=O)c4cccnc4)ccc3O[C@@H]2[C@H](CO)O1	.	0	.	.	-3	-1
Fc1ccc(NC(=S)NNc2ncc(C(F)(F)F)cc2Cl)c(F)c1	45*	12	61*	29	24	85*
CS(=O)(=O)Nc1cccc(-c2cc(NC=O)c3ncc(-c4ccc(F)c(Cl)c4)n3c2)c1	.	-16	-10	9	11	64*
CC(C)(C)OC(=O)NCCCC[C@H](NC(=O)c1[nH]cnc1C(=O)N[C@@H](Cc1ccccc1)C(=O)OC(C)(C)C)C(=O)OC(C)(C)C	-21	13	-6	26	35	104*
CC(=O)NC1Sc2ccccc2N=C1c1ccccc1 (stereo not given)	-28	-49	.	53*	.	.
Cc1onc(-c2ccccc2)c1CNC(=O)Nc1ccc(C(F)(F)F)cc1	22	21	50*	9	8	2
COc1ccc(/C=N/NC(=O)CSCC(=O)Nc2ccccc2)cc1	-30	8	1	-4	-16	-4
CCOc1ccc(NC(=O)CCN2C(=S)NC(C)(C)CC2C)cc1 (stereo not given)	3	12	-2	94*	-6	0
COc1cc(C(=O)OCn2nnc3ccccc3c2=O)cc(OC)c1OC	4	.	8	-28	.	-19
CN1C[C@@H](O)COC[C@@H]2O[C@H](CC(=O)N3CCN(c4ccccc4)CC3)CC[C@H]21	.	23	.	.	-2	9
O=C(C1CCN(S(=O)(=O)c2cccnc2)CC1)N1CCN(c2ccc(Cl)cc2)CC1	26	11	9	18	6	67*
O=C(COC(=O)c1ccccc1C(=O)c1ccc(Cl)c([N+](=O)[O-])c1)NC1CCCCCC1	87*	.	78*	98*	.	15
COc1ccc(Nc2cccc3ccccc23)cc1	-29	-30	82*	104*	-61	-24
O=C(Nc1ccc(C(F)(F)F)cc1)Nc1ccc2c(c1)[C@@H]1C[C@H](CC(=O)N3CCc4ccccc4C3)O[C@H](CO)[C@@H]1O2	.	12	.	.	27	109*
Cc1nc(-c2ccc(C(=O)Nc3ccc(F)cc3)cc2)cs1	-10	-1	-36	36	-45	-52
C[C@H]1CN([C@@H](C)CO)C(=O)c2cc(NC(=O)Nc3ccc(F)cc3)ccc2O[C@@H]1CN(C)S(=O)(=O)c1cn(C)cn1	.	-2	.	.	2	0
Cc1noc(C)c1NC(=O)N(C)C[C@H]1OCCCC[C@@H](C)Oc2ccc(NS(=O)(=O)c3ccc(Cl)cc3)cc2C(=O)N([C@@H](C)CO)C[C@@H]1C	.	-1	.	.	13	20
CC(C)(C)c1ccc(/C=C/C(=O)NC2=NCCS2)cc1	-37	.	53*	50*	.	.
Cc1ccc(S(=O)(=O)N(C)C[C@H]2Oc3ccc(NC(=O)NC4CCCCC4)cc3C(=O)N([C@@H](C)CO)C[C@H]2C)cc1	.	-7	.	.	10	7
C[C@@H]1CN([C@H](C)CO)C(=O)c2cc(NC(=O)NC3CCCCC3)ccc2O[C@@H](C)CCCCO[C@@H]1CN(C)Cc1ccc(Cl)c(Cl)c1	.	8	.	.	10	71*
Cc1ccc(CSc2nnc(-c3ccc4c(c3)OCO4)o2)cc1	-13	-22	-35	-33	.	.
O=C(NCCc1ccccc1)c1coc(=O)c(Br)c1	.	-39	7	78*	23	65*
Cc1cc(C(=O)CSc2ccc(Cl)cc2)cc(C)c1OC(=S)N(C)C	-24	.	80*	44	.	.
